About 7,900 targets were measured; listed, in parts, are those with a hit and a random draw of the rest. About 0.6% of all pairs of compound and target were hits.
What follows are targets tested with Cn1cc(-c2ccc3c(c2)CCN3C(=O)Cc2cccc(C(F)(F)F)c2)c2c(N)ncnc21 (assay: log2 fold change, soluble protein after heating vs DMSO (PISA); higher = thermal stabilisation; K562 cells, 10 uM, 30 min; active = over 0.2 and 3.5 SD of the protein, either way, in both replicates (recomputed)).
Procedure, shortened: (§1)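 K562 cells at 2×10^6 cells/mL were treated with 10 μM compound for 30 min. Aliquots were heated for 3 min across 48°C-58°C, pooled, and extracted in PBS with 0.5% NP-40 at 4°C; soluble protein was the supernatant after 21,000xg for 90 min. Soluble protein was quantified by TMTpro 16plex LC-MS/MS with channel sums equalised, and reported as log2 fold change in thermal stability against DMSO controls, with values from duplicates.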
UniProt P35670, sequence (P35670 whole entry, looked up): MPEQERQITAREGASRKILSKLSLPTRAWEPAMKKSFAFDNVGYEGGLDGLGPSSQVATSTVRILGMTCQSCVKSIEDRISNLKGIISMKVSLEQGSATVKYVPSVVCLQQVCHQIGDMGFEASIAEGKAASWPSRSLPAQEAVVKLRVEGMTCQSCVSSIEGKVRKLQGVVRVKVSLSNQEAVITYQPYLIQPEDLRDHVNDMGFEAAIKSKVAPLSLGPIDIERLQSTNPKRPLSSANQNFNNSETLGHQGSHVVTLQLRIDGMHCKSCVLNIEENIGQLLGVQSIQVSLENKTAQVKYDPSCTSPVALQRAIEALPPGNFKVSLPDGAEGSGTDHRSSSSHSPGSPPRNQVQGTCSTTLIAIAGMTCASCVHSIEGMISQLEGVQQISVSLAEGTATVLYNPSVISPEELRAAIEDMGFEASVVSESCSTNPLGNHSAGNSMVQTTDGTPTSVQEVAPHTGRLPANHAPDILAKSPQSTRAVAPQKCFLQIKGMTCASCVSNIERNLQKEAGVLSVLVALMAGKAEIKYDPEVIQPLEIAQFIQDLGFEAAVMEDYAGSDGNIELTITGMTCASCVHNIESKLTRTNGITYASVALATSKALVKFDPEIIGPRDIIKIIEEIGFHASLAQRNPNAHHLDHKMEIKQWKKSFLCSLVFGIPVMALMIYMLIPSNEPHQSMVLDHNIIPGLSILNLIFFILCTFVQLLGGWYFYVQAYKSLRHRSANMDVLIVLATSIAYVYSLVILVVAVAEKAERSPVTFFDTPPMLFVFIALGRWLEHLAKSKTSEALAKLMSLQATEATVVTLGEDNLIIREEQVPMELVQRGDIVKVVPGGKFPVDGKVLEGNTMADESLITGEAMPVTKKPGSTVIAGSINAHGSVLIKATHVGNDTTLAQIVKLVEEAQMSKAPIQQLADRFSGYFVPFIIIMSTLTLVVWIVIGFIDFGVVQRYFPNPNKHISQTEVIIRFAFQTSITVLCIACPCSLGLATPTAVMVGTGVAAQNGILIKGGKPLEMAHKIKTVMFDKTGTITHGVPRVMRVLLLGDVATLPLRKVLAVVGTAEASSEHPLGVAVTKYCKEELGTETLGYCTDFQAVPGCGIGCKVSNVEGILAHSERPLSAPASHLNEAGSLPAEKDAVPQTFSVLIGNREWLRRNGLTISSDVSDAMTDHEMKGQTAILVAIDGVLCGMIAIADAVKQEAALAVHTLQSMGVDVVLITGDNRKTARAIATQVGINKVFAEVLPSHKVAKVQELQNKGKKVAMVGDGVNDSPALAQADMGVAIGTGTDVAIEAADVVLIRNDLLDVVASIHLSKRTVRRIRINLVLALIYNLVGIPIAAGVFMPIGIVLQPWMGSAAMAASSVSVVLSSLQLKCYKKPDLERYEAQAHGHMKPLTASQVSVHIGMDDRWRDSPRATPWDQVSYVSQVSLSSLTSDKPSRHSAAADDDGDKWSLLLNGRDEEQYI
UniProt O00170, sequence (O00170 whole entry, looked up): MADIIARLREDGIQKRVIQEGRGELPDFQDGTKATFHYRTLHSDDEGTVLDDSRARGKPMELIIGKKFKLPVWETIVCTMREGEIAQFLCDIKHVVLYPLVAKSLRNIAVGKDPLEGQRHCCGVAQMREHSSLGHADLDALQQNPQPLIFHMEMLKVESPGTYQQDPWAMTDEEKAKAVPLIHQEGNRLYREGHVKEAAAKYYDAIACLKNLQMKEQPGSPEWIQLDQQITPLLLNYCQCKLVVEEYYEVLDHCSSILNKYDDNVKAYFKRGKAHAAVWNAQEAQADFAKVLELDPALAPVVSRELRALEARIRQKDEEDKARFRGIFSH
UniProt Q96CW1, sequence (Q96CW1 whole entry, looked up): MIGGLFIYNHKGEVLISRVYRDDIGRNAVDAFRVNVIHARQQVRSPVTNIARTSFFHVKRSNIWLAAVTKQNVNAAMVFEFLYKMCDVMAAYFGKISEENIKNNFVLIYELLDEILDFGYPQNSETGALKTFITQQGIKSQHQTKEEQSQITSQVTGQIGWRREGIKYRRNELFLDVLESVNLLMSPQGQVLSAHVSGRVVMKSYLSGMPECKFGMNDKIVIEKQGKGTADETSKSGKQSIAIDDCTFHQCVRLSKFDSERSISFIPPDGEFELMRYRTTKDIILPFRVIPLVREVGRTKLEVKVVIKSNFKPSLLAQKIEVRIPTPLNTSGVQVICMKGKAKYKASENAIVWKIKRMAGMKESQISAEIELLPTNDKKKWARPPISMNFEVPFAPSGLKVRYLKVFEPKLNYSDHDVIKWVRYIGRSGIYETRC
UniProt Q9BX63, sequence (Q9BX63 whole entry, looked up): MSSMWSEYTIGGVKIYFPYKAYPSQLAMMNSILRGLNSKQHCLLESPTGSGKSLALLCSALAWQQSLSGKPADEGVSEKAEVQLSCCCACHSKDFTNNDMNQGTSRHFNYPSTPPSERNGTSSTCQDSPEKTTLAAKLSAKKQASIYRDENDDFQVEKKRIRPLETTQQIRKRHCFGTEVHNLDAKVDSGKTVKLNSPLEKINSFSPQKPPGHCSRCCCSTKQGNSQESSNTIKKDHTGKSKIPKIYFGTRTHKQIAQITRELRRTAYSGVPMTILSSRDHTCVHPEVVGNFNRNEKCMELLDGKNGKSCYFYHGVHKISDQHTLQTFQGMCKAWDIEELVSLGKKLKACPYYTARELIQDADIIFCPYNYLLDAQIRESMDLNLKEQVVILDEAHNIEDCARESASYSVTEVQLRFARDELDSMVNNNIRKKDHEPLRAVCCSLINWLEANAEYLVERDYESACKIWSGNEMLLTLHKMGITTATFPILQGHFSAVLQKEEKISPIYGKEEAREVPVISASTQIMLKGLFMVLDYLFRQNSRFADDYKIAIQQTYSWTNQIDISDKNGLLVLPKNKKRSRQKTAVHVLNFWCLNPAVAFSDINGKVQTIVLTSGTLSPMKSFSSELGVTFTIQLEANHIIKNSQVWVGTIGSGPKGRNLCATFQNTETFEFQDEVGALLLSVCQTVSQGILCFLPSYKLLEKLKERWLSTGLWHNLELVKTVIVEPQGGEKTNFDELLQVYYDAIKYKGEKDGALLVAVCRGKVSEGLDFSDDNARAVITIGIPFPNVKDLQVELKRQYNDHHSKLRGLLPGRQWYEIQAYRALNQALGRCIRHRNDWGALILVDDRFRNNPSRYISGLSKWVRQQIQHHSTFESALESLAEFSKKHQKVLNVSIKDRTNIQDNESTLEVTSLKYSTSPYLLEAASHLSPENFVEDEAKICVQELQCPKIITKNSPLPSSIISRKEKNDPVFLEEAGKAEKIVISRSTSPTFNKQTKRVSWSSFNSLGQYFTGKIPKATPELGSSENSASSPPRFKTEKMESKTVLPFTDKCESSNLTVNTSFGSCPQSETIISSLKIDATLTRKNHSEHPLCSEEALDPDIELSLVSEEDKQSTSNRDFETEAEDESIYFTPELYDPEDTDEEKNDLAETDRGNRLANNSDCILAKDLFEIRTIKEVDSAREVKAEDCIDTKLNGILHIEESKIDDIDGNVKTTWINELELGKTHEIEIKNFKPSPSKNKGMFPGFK
UniProt Q00973, sequence (Q00973 whole entry, looked up): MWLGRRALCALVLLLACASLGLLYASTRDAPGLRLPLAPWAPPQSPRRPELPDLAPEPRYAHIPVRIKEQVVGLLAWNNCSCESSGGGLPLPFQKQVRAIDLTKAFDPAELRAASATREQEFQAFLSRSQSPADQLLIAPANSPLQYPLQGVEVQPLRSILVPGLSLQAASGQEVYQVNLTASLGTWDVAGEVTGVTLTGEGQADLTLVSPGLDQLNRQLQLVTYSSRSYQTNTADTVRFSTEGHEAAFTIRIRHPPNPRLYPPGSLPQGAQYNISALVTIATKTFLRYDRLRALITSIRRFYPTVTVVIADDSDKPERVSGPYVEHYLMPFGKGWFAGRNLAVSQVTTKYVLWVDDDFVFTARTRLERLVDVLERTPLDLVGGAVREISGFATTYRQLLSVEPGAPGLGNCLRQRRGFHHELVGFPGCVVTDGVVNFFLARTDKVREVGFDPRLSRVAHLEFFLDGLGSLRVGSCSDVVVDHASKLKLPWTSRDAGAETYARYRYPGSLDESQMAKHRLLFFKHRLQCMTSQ
UniProt Q8NFV4, sequence (Q8NFV4 whole entry, looked up): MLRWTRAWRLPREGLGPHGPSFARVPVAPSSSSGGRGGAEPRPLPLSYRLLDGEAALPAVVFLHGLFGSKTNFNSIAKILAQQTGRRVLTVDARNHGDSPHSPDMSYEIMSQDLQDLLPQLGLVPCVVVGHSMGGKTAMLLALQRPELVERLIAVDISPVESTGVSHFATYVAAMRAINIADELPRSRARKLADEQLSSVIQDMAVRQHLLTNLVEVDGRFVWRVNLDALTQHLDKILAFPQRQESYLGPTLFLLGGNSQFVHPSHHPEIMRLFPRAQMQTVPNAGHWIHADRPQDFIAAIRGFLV
UniProt O00244, sequence (O00244 whole entry, looked up): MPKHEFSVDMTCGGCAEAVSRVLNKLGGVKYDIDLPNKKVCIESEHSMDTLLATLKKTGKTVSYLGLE
UniProt Q9NWB6, sequence (Q9NWB6 whole entry, looked up): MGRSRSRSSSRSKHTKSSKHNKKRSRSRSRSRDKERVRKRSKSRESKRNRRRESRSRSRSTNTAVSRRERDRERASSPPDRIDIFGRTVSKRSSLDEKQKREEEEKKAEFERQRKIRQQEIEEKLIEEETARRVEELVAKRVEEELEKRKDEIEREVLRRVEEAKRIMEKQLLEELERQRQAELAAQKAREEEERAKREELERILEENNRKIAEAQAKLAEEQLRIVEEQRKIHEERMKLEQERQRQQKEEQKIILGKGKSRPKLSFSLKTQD
UniProt Q96F25, sequence (Q96F25 whole entry, looked up): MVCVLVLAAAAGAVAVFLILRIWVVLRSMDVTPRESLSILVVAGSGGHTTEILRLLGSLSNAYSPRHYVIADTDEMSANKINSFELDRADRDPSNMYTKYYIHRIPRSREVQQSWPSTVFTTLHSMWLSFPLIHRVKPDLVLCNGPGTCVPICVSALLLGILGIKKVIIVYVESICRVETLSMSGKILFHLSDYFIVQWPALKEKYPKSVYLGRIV
BSCL2 isoform 4 (UniProt Q96G97) was tested, and the log2 fold change was 0.002 (inactive).
ARL3 (UniProt P36405) was tested, and the log2 fold change was 0.022 (inactive).
With ABCA4 (UniProt P78363) the log2 fold change was 0.016 (inactive).
ALG14 (UniProt Q96F25) was tested, and the log2 fold change was 0.014 (inactive).
For AFDN isoform 5 (UniProt P55196), the log2 fold change was 0.044 (inactive).
In the case of AP2M1 (UniProt Q96CW1), the log2 fold change is reported as -0.013 (inactive).
ATOX1 (UniProt O00244) was tested, and the log2 fold change was 0.174 (inactive).
With ADAMTS5 (UniProt Q9UNA0) the log2 fold change was 0.088 (inactive).
For AASDH (UniProt Q4L235), the log2 fold change was 0.045 (inactive).
ATP7B (UniProt P35670) was tested, and the log2 fold change was 0.015 (inactive).
With ATRN (UniProt O75882) the log2 fold change was 0.097 (inactive).
BRD3 (UniProt Q15059) was tested, and the log2 fold change was -0.05 (inactive).
For ACP1 (UniProt P24666), the log2 fold change was 0.037 (inactive).
With BRIP1 (UniProt Q9BX63) the log2 fold change was 0.02 (inactive).
In the case of ATXN3 isoform 1 (UniProt P54252), the log2 fold change is reported as 0.001 (inactive).
In the case of ARRDC1 (UniProt Q8N5I2), the log2 fold change is reported as 0 (inactive).
With ADAM15 (UniProt Q13444) the log2 fold change was -0.355 (active).
In the case of AIP (UniProt O00170), the log2 fold change is reported as 0.031 (inactive).
With ARHGAP25 isoform 4 (UniProt P42331) the log2 fold change was -0.009 (inactive).
With ABHD11 (UniProt Q8NFV4) the log2 fold change was 0.024 (inactive).
With ATF1 (UniProt P18846) the log2 fold change was -0.006 (inactive).
In the case of ARGLU1 (UniProt Q9NWB6), the log2 fold change is reported as -0.046 (inactive).
In the case of BCLAF1 (UniProt Q9NYF8), the log2 fold change is reported as -0.018 (inactive).
B4GALNT1 (UniProt Q00973) was tested, and the log2 fold change was -0.128 (inactive).
ARFGAP1 (UniProt Q8N6T3) was tested, and the log2 fold change was -0.003 (inactive).
In the case of ANK2 (UniProt Q01484), the log2 fold change is reported as 0.012 (inactive).
ACTR1B (UniProt P42025) was tested, and the log2 fold change was -0.011 (inactive).
In the case of APOH (UniProt P02749), the log2 fold change is reported as 0.145 (inactive).
APH1A (UniProt Q96BI3) was tested, and the log2 fold change was 0.036 (inactive).
In the case of AUP1 (UniProt Q9Y679), the log2 fold change is reported as 0.01 (inactive).

Each target was assayed with Cn1cc(-c2ccc3nnc(C(F)(F)c4ccc5ncccc5c4)n3n2)cn1 in the same assay as above.
Procedure, shortened: as §1
ARL3 (UniProt P36405) was tested, and the log2 fold change was -0.018 (inactive).
ABCA4 (UniProt P78363) was tested, and the log2 fold change was -0.071 (inactive).
With ALG14 (UniProt Q96F25) the log2 fold change was 0.126 (inactive).
In the case of AFDN isoform 5 (UniProt P55196), the log2 fold change is reported as -0.008 (inactive).
AP2M1 (UniProt Q96CW1) was tested, and the log2 fold change was -0.004 (inactive).
For ASB6 (UniProt Q9NWX5), the log2 fold change was -0.034 (inactive).
For ATOX1 (UniProt O00244), the log2 fold change was -0.084 (inactive).
With ADPRH (UniProt P54922) the log2 fold change was 0.038 (inactive).
For ADAMTS5 (UniProt Q9UNA0), the log2 fold change was 0.063 (inactive).
With AASDH (UniProt Q4L235) the log2 fold change was 0.024 (inactive).
For ATP7B (UniProt P35670), the log2 fold change was 0.001 (inactive).
BRD3 (UniProt Q15059) was tested, and the log2 fold change was 0.086 (inactive).
With BRIP1 (UniProt Q9BX63) the log2 fold change was -0.197 (inactive).
For ATXN3 isoform 1 (UniProt P54252), the log2 fold change was 0.033 (inactive).
With ARRDC1 (UniProt Q8N5I2) the log2 fold change was -0.087 (inactive).
ACTBL2 (UniProt Q562R1) was tested, and the log2 fold change was 0.336 (inactive).
For ADAM15 (UniProt Q13444), the log2 fold change was 0.018 (inactive).
In the case of AIP (UniProt O00170), the log2 fold change is reported as 0.012 (inactive).
With ABHD11 (UniProt Q8NFV4) the log2 fold change was 0.025 (inactive).
With ACSL6 isoform 1 (UniProt Q9UKU0) the log2 fold change was 0.014 (inactive).
For ARGLU1 (UniProt Q9NWB6), the log2 fold change was -0.031 (inactive).
In the case of BCLAF1 (UniProt Q9NYF8), the log2 fold change is reported as -0.065 (inactive).
With B4GALNT1 (UniProt Q00973) the log2 fold change was 0.036 (inactive).
In the case of ARFGAP1 (UniProt Q8N6T3), the log2 fold change is reported as 0.008 (inactive).
ANK2 (UniProt Q01484) was tested, and the log2 fold change was 0.01 (inactive).
ACTR1B (UniProt P42025) was tested, and the log2 fold change was 0.003 (inactive).
For AMD1 (UniProt P17707), the log2 fold change was -0.071 (inactive).
In the case of APOH (UniProt P02749), the log2 fold change is reported as -0.167 (inactive).
In the case of AUP1 (UniProt Q9Y679), the log2 fold change is reported as -0.03 (inactive).
